Measured values from PubChem BioAssay (NCATS).
Records with an inconclusive call do not appear. Active and inactive are the calls of the source. Calls follow the shape of the dose curve; as a rule, active = well fitted cell-killing curve with a large enough effect; inconclusive = small, poorly fitted or top-dose-only effect, or effect the other way; inactive = flat fitted curve, though single readings scatter.

Legend:
Experiment in all cases: Primary qHTS to identify gynecologic anti-cancer compounds using libraries of approved drugs and bioactive compounds (AID 1345084); also: nearly all actives have a fitted effect of over 55% in size
C33A = details: Gynecologic cancer cell panel viability, ATPlite luminescence, 48 h; series mostly up to 57.5 µM
Summary of the method: (§1)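 Five-point cytotoxicity, 48 h drug exposure at 37 C, 5% CO2, on cells seeded 16 h beforehand. ATP content read by ATPlite luminescence.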

CAOV3 = details: Gynecologic cancer cell panel viability, ATPlite luminescence, 48 h; series mostly up to 57.5 µM
Summary of the method: as §1

CASKI = details: Gynecologic cancer cell panel viability, ATPlite luminescence, 48 h; series mostly up to 57.5 µM
Summary of the method: as §1

Es-2 = details: Gynecologic cancer cell panel viability, ATPlite luminescence, 48 h; series mostly up to 57.5 µM
Summary of the method: as §1

HeLa = details: Gynecologic cancer cell panel viability, ATPlite luminescence, 48 h; series mostly up to 57.5 µM
Summary of the method: as §1

Hek293T = details: Gynecologic cancer cell panel viability, ATPlite luminescence, 48 h, control line for the selectivity index; series mostly up to 57.5 µM
Summary of the method: as §1

JEG-3 = details: Gynecologic cancer cell panel viability, ATPlite luminescence, 48 h; series mostly up to 57.5 µM
Summary of the method: as §1

OV90 = details: Gynecologic cancer cell panel viability, ATPlite luminescence, 48 h; series mostly up to 57.5 µM
Summary of the method: as §1

PA-1 = details: Gynecologic cancer cell panel viability, ATPlite luminescence, 48 h; series mostly up to 57.5 µM
Summary of the method: as §1

SKOV3 = details: Gynecologic cancer cell panel viability, ATPlite luminescence, 48 h; series mostly up to 57.5 µM
Summary of the method: as §1

Tov-21-G = details: Gynecologic cancer cell panel viability, ATPlite luminescence, 48 h; series mostly up to 57.5 µM
Summary of the method: as §1

Tov112D = details: Gynecologic cancer cell panel viability, ATPlite luminescence, 48 h; series mostly up to 57.5 µM
Summary of the method: as §1
% is scaled to controls: 0 for no effect and ±100 for the full control effect.

COc1cc(C(=O)OC[C@@]2(O)CO[C@@H](O[C@H]3[C@H](Oc4ccc(C(=O)O)cc4OC)O[C@H](CO)[C@@H](O)[C@@H]3O)[C@@H]2O)ccc1O
inactive: Potency (C33A) | Potency (CAOV3) | Potency (CASKI) | Potency (Es-2) | Potency (HeLa) | Potency (Hek293T) | Potency (JEG-3) | Potency (OV90) | Potency (PA-1) | Potency (SKOV3) | Potency (Tov-21-G) | Potency (Tov112D)

C[C@@H]1O[C@@H](O[C@H]2[C@H](O)[C@@H](C(=O)O)O[C@@H](O[C@H]3CC[C@@]4(C)C(CC[C@]5(C)C4CC=C4C6CC(C)(C)CC[C@]6(C(=O)O)CC[C@]45C)C3(C)C)[C@@H]2O[C@@H]2OC[C@@H](O)[C@H](O)[C@H]2O)[C@H](O)[C@H](O)[C@H]1O (stereo partly drawn)
inactive: activity change, negative = cytotoxicity (C33A) 12.7% [at 11.6 µM] | activity change, negative = cytotoxicity (CAOV3) -1.86% [at 11.6 µM] | activity change, negative = cytotoxicity (CASKI) -0.197% [at 11.6 µM] | activity change, negative = cytotoxicity (Es-2) -1.84% [at 11.6 µM] | activity change, negative = cytotoxicity (HeLa) 10.5% [at 11.6 µM] | activity change, negative = cytotoxicity (Hek293T) 5.25% [at 11.6 µM] | activity change, negative = cytotoxicity (JEG-3) 3.19% [at 11.6 µM] | activity change, negative = cytotoxicity (OV90) 2.8% [at 11.6 µM] | activity change, negative = cytotoxicity (PA-1) 4.01% [at 11.6 µM] | activity change, negative = cytotoxicity (SKOV3) -0.245% [at 11.6 µM] | activity change, negative = cytotoxicity (Tov-21-G) 13.2% [at 11.6 µM] | activity change, negative = cytotoxicity (Tov112D) 4.42% [at 11.6 µM]

COCCOc1ccc(N2CCN(CCn3ncc4c3nc(N)n3nc(-c5ccco5)nc43)CC2)cc1
inactive: Potency (C33A) | Potency (CAOV3) | Potency (CASKI) | Potency (Es-2) | Potency (HeLa) | Potency (Hek293T) | Potency (JEG-3) | Potency (OV90) | Potency (PA-1) | Potency (SKOV3) | Potency (Tov-21-G) | Potency (Tov112D)

CC1=CC(=O)CC(C)(C)C1CCC(C)O[C@@H]1O[C@H](CO[C@@H]2OC[C@@H](O)[C@H](O)[C@H]2O)[C@@H](O)[C@H](O)[C@H]1O (stereo partly drawn)
inactive: Potency (C33A) | Potency (CAOV3) | Potency (CASKI) | Potency (Es-2) | Potency (HeLa) | Potency (Hek293T) | Potency (JEG-3) | Potency (OV90) | Potency (PA-1) | Potency (SKOV3) | Potency (Tov-21-G) | Potency (Tov112D)

C=C[C@H]1C(O[C@@H]2O[C@H](CO)[C@@H](O)[C@H](O)[C@H]2O)OC=C2C(=O)N3CCc4c([nH]c5ccccc45)C3CC21 (stereo partly drawn)
inactive: Potency (C33A) | Potency (CAOV3) | Potency (CASKI) | Potency (Es-2) | Potency (HeLa) | Potency (Hek293T) | Potency (JEG-3) | Potency (OV90) | Potency (PA-1) | Potency (SKOV3) | Potency (Tov-21-G) | Potency (Tov112D)

C[C@@H]1CN(Cc2ncccn2)C[C@H]1c1nc2c(cnn2C2CCOCC2)c(=O)[nH]1
inactive: Potency (C33A) | Potency (CAOV3) | Potency (CASKI) | Potency (Es-2) | Potency (HeLa) | Potency (Hek293T) | Potency (JEG-3) | Potency (OV90) | Potency (PA-1) | Potency (SKOV3) | Potency (Tov-21-G) | Potency (Tov112D)

CC1CCC2(C=O)C(CO)=CCCC2C1(C)CC(=O)O (stereo not drawn)
inactive: Potency (C33A) | Potency (CAOV3) | Potency (CASKI) | Potency (Es-2) | Potency (HeLa) | Potency (Hek293T) | Potency (JEG-3) | Potency (OV90) | Potency (PA-1) | Potency (SKOV3) | Potency (Tov-21-G) | Potency (Tov112D)

COc1cc(N)c(Cl)cc1C(=O)NC[C@@H]1CCN2CCC[C@@H]12
inactive: Potency (C33A) | Potency (CAOV3) | Potency (CASKI) | Potency (Es-2) | Potency (HeLa) | Potency (Hek293T) | Potency (JEG-3) | Potency (OV90) | Potency (PA-1) | Potency (SKOV3) | Potency (Tov-21-G) | Potency (Tov112D)

CC(C)CC1NC(=O)C2CC3(O)c4ccccc4NC3N2C1=O (stereo not drawn)
inactive: Potency (C33A) | Potency (CAOV3) | Potency (CASKI) | Potency (Es-2) | Potency (HeLa) | Potency (Hek293T) | Potency (JEG-3) | Potency (OV90) | Potency (PA-1) | Potency (SKOV3) | Potency (Tov-21-G) | Potency (Tov112D)

Cc1cccc(S(=O)(=O)N2CCC[C@@H]2CCN2CCC(C)CC2)c1
inactive: Potency (C33A) | Potency (CAOV3) | Potency (CASKI) | Potency (Es-2) | Potency (HeLa) | Potency (Hek293T) | Potency (JEG-3) | Potency (OV90) | Potency (PA-1) | Potency (SKOV3) | Potency (Tov-21-G) | Potency (Tov112D)

O=C(/C=C/c1ccc(O)cc1)N[C@@H](Cc1ccc(O)cc1)C(=O)O
inactive: Potency (C33A) | Potency (CAOV3) | Potency (CASKI) | Potency (Es-2) | Potency (HeLa) | Potency (Hek293T) | Potency (JEG-3) | Potency (OV90) | Potency (PA-1) | Potency (SKOV3) | Potency (Tov-21-G) | Potency (Tov112D)

CC/C=C\CCO[C@@H]1O[C@H](CO)[C@@H](O)[C@H](O)[C@H]1O
inactive: Potency (C33A) | Potency (CAOV3) | Potency (CASKI) | Potency (Es-2) | Potency (HeLa) | Potency (Hek293T) | Potency (JEG-3) | Potency (OV90) | Potency (PA-1) | Potency (SKOV3) | Potency (Tov-21-G) | Potency (Tov112D)

OC1CCC(Nc2ncc3nc(Nc4c(F)cc(F)cc4F)n([C@H]4CCOC4)c3n2)CC1 (stereo partly drawn)
inactive: Potency (C33A) | Potency (CAOV3) | Potency (CASKI) | Potency (Es-2) | Potency (HeLa) | Potency (Hek293T) | Potency (JEG-3) | Potency (OV90) | Potency (PA-1) | Potency (SKOV3) | Potency (Tov-21-G) | Potency (Tov112D)

O=S(=O)(NC1CCC(c2cc(F)ccc2F)(S(=O)(=O)c2ccc(Cl)cc2)CC1)C(F)(F)F (stereo not drawn)
inactive: Potency (C33A) | Potency (CAOV3) | Potency (CASKI) | Potency (Es-2) | Potency (HeLa) | Potency (Hek293T) | Potency (JEG-3) | Potency (OV90) | Potency (PA-1) | Potency (SKOV3) | Potency (Tov-21-G) | Potency (Tov112D)
